From PubChem BioAssay AID1835 (Johns Hopkins Ion Channel Center, 2009) come the findings set out here.

In all, about 2,400 compounds went through this assay and about 750 (31%) were called active. The list shows a part of the results. Unmarked numbers belong to inactive results.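 Rule for the calls: active = median signal gain over dofetilide-blocked control wells reaching their mean plus 3 SD, so readout 1 at least 0; inactive = the rest.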 Where a SMILES comes first, the peptide text is derived from it. The star is where a group is joined. Cbz = O=C(OCc1ccccc1)*

Voltage-gated inwardly rectifying potassium channel KCNH2 (Homo sapiens), sequence (Q12809 whole entry, looked up): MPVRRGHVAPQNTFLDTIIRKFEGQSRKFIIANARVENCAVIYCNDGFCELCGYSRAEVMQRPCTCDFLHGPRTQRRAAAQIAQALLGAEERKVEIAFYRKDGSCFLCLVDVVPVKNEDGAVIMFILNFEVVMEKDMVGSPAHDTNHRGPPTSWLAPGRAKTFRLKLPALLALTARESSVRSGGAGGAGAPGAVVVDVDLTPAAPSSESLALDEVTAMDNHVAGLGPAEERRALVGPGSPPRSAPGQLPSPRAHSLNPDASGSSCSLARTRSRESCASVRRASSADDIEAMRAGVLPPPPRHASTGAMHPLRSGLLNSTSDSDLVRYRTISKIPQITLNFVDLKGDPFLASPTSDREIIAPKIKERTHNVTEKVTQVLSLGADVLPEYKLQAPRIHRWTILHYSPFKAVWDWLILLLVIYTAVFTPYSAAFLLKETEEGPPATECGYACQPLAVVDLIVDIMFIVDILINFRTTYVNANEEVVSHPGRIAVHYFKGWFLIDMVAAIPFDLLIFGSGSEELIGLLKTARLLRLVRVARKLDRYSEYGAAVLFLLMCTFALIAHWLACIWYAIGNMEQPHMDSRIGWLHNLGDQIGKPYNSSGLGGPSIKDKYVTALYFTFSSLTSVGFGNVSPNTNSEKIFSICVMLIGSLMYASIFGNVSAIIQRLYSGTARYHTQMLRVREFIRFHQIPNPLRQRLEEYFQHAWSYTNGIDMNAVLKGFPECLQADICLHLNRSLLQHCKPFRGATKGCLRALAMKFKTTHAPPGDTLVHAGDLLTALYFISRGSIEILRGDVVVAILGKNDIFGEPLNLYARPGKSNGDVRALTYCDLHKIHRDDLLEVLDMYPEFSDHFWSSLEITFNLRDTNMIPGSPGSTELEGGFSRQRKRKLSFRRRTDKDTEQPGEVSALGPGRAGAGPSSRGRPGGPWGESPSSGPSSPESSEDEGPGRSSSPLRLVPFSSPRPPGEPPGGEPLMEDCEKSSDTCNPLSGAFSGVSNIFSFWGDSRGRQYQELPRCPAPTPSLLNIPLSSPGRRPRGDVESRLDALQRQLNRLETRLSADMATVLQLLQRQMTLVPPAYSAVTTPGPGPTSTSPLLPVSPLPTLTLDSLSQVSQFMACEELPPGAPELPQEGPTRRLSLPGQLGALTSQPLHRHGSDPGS

This experiment has as its target Voltage-gated inwardly rectifying potassium channel KCNH2 (Homo sapiens) (UniProt Q12809). Put plainly: hERG protection against dofetilide inhibition, confirmation, cell-based, thallium flux, duplicate retest, dofetilide IC70 (AID 1835). To be noted: hERG cell line, FluxOR thallium flux, dofetilide-blocked; at 10 µM; hits give high values. (In general: hERG is a cardiac potassium channel; its block is linked to QT prolongation.)
For the molecule `CC(C)c1cccc(C(C)C)c1NC(=O)COC(=O)[C@H](C)NC(N)=O`, the activity increase over dofetilide control, less the hit threshold is -11%. On to `O=C(NC(=S)N(CC1CCC1)CC1CCCO1)c1cccc([N+](=O)[O-])c1` (stereo unspecified), for which the activity increase over dofetilide control, less the hit threshold is 14% (active). As to `O=C(CN1CCCCCCC1)Nc1cccc(Cl)c1Cl`, the activity increase over dofetilide control, less the hit threshold was -14%. As for `CCOC(=O)C1CCCN(C(=O)CN2C(=O)c3ccccc3C2=O)C1` (stereo unspecified), the activity increase over dofetilide control, less the hit threshold is -20%. For `Cc1ccccc1C(=O)NNC(=O)C(=O)Nc1cccc(Cl)c1C`, the activity increase over dofetilide control, less the hit threshold is 27% (active). Consider `O=C(OCc1ccc(F)cc1)c1cc(S(=O)(=O)N2CCCCC2)ccc1N1CCOCC1`, for which the activity increase over dofetilide control, less the hit threshold was -21%. The figure for `O=C1CCN(S(=O)(=O)c2ccc(Cl)cc2)CCN1` is -25%. For `C[n+]1ccccc1/C=C/c1ccc(C#N)cc1`, the activity increase over dofetilide control, less the hit threshold is 6% (active). As for `O=C(Nc1cccc(N=Cc2cc(Cl)cc(Br)c2O)c1)c1ccco1`, the activity increase over dofetilide control, less the hit threshold is 6% (active). As for `Cc1ccc(-c2noc(CCC(=O)NC3CCCC3)n2)cc1`, the activity increase over dofetilide control, less the hit threshold was -7%. `COc1ccc(-n2ncc3c2CC(C)(C)CC3NC(=O)c2cn[nH]c2)cc1` (stereo unspecified): the activity increase over dofetilide control, less the hit threshold is -9%. As to `COc1cccc2cc(-c3nc4ccccc4[nH]3)c(=O)oc12`, the activity increase over dofetilide control, less the hit threshold is -24%. Consider `O=C(O)c1ccc(CNC(=O)C23CC4CC(CC(C4)C2)C3)cc1`, for which the activity increase over dofetilide control, less the hit threshold is -3%. With `Cc1cc2ccccn2c1C(=S)NC(=O)c1ccccc1`, the activity increase over dofetilide control, less the hit threshold is 50% (active). In the case of `COc1ccccc1C(=O)NNC(=O)C(=O)NC(C)(C)C` it was 21% (active). In the case of `CCc1ccc2c(c1)c(N=NC1=NC(=O)CS1)c(O)n2CC` it was 39% (active). The figure for `Cc1ccc(-c2csc(=S)[nH]2)cc1` is 95% (active); for `CCc1ccc(/C=N/NC(=O)c2nnn(-c3nonc3N)c2C(C)C)cc1` it is -22%.

For `O=c1ccn(CCCBr)c(=O)[nH]1`, the activity increase over dofetilide control, less the hit threshold is -8%. Regarding `Brc1ccc(-c2csc(N3CCCCCC3)n2)cc1`, the activity increase over dofetilide control, less the hit threshold is -3%. As to `C=CCc1cc(Cl)ccc1OCCOCCN(C)C`, the activity increase over dofetilide control, less the hit threshold was -19%.

Take `O=C(COC(=O)c1cc(NS(=O)(=O)c2cccs2)ccc1O)Nc1cc(Cl)ccc1Cl`: the activity increase over dofetilide control, less the hit threshold is -4%. As to `COc1ccc(C(=O)NC(=S)N(C)C2CCCCC2)cc1Br`, the activity increase over dofetilide control, less the hit threshold was -5%. Take `COc1ccc(COC(=O)C2CCN(S(=O)(=O)c3cccs3)CC2)cc1`: the activity increase over dofetilide control, less the hit threshold was -27%. For `CCOC(=O)c1ccc(Oc2cc(C)nc(SC)n2)cc1`, the activity increase over dofetilide control, less the hit threshold is 10% (active). The figure for `O=C(Nc1nnc(C2=COCCO2)o1)c1ccc(Br)cc1` is -42%; for `Cc1cc(=S)[nH]c2c(C)cccc12` it is 5% (active); for `Oc1c(N=Nc2ccccn2)ccc2ccccc12` it is -5%.

Consider `COc1cc2c(cc1OC)C(C)N(C(=S)NC(=O)c1ccccc1)CC2` (stereo unspecified), for which the activity increase over dofetilide control, less the hit threshold was -18%. In the case of `COc1cc(C2NC(=O)NC(C)=C2C(=O)OCC2CCCCC2)ccc1O` (stereo unspecified) it was -3%; in that of `Cc1[nH]c(=O)[nH]c(=O)c1S(=O)(=O)N1CCC(C(=O)NC(C)c2ccccc2)CC1` (stereo unspecified), -4%; in that of `CC(C)CN1C(=O)/C(=C/c2cccs2)NC1=S`, 85% (active). As to `COc1ccc(C(=O)CC(=O)C(=O)Nc2ccc(Cl)cc2)cc1`, the activity increase over dofetilide control, less the hit threshold is 9% (active). Turning to `O=C(O)Cn1cc(CN2CCOCC2)c2ccccc21`, the activity increase over dofetilide control, less the hit threshold is -22%. Regarding `CCC(C)C(NC(=O)C(C)NC(=O)CNC(=O)CNC(=O)OCc1ccccc1)C(=O)OC` (stereo unspecified) (Cbz-GGAI-OMe; configuration not given here), the activity increase over dofetilide control, less the hit threshold is -22%. In the case of `O=C(NC1CCCCC1)c1ccc(COCC(F)(F)F)o1` it was -5%; in that of `C/C(O)=C/c1nc2ccccc2[nH]c1=O`, -7%; in that of `CC1CCCC(NC(=S)NC(=O)c2cncc(Br)c2)C1C` (stereo unspecified), -10%.

Regarding `O=c1oc2ccccc2c(NC2CCCCC2)c1NS(=O)(=O)c1ccc(Cl)cc1`, the activity increase over dofetilide control, less the hit threshold was -6%. For the molecule `CCOC(=O)C1CCN(S(=O)(=O)c2cccc3nonc23)CC1`, the activity increase over dofetilide control, less the hit threshold is 2% (active). Regarding `O=C(NC(=S)N1CCc2ccccc21)c1ccc(Br)o1`, the activity increase over dofetilide control, less the hit threshold was 12% (active).

Turning to `CCN1C(=O)/C(=C/c2ccc(C)s2)NC1=S`, the activity increase over dofetilide control, less the hit threshold is 14% (active). Take `N#CC(=C1SC=CS1)c1nc(-c2ccccc2)cs1`: the activity increase over dofetilide control, less the hit threshold was -7%. For `O=C(O)CC1S/C(=N/N=C/c2ccc(-c3ccccc3[N+](=O)[O-])o2)NC1=O` (stereo unspecified), the activity increase over dofetilide control, less the hit threshold is -22%. In the case of `COc1ccc(C(=O)O/N=C(\N)c2ccccn2)cc1[N+](=O)[O-]` it was -11%; in that of `COc1ccc(C(=O)NNC(=O)C(=O)NC2CCCCC2)cc1`, 5% (active). As to `CCC1(c2ccc(Cl)cc2)NC(=S)N(c2ccccc2)N1` (stereo unspecified), the activity increase over dofetilide control, less the hit threshold was 96% (active). Take `O=C1NC(=O)C2(COC(c3cccc([N+](=O)[O-])c3)OC2)S1` (stereo unspecified): the activity increase over dofetilide control, less the hit threshold was -12%.

As to `O=C(CN1CCN(Cc2ccccc2)CC1)NCc1ccccc1Cl`, the activity increase over dofetilide control, less the hit threshold is -1%.

Regarding `Cc1cc(C)c(Cn2c3ccccc3c3cnn(CC(=O)NCc4ccccn4)c(=O)c32)c(C)c1`, the activity increase over dofetilide control, less the hit threshold is -4%.

As for `C=CCN(CC=C)C(=S)NC(=O)c1ccc(-c2ccccc2)cc1`, the activity increase over dofetilide control, less the hit threshold was -2%.
